# KDM5B inh: inhibitors of human KDM5B histone demethylase; Potency, µM (top dose mostly 57.7 µM), hits mostly inhibitors; hit rate 2.6% among 220,000; Q9UGL1; KDM5B demethylase, FDH-coupled NADH fluorescence (FDH is formaldehyde dehydrogenase); active = well fitted inhibition curve with a large enough effect; also: 0% is about no effect; nearly all actives have a fitted effect of over 70% in size
#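 qHTS format, multiple compound concentrations. Buffer 50 mM HEPES pH 7.5/0.01% Tween-20; 200 nM KDM5BΔAP final; 10 min compound preincubation; substrate-mix levels 12.5 µM peptide, 25 µM α-KG, 0.25 mM NAD⁺; 30 min RT; ΔRFU.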
# Numbers without * were called inactive; i = inactive. Only a selection was taken, and hits are over-represented in it overall. Potency is read from the fitted curve at half-maximal effect.
SMILES,KDM5B inh
Cc1nc2cc(F)ccc2cc1C(=O)N(Cc1cccnc1)C1CC1,i
COc1ccc(-n2nc(C(=O)NCC(=O)N3CCN(c4ccccn4)CC3)c3ccccc3c2=O)c(OC)c1,i
CCCC1N=C2c3ccccc3N=C(SCC(=O)Nc3ccc(OC)c(Cl)c3)N2C1=O (stereo not given),i
CNc1nc2c(s1)C(c1ccc(Cl)cc1)CC(=O)N2 (stereo not given),31.6µM*
O=C(CCc1cccnc1)NC1(c2ccc(Br)cc2)CC1,i
O=C(Nc1ccn(Cc2ccc(F)cc2Cl)n1)c1nc2ncccn2n1,i
CCc1ccc(NC(=O)Cn2ccn(-c3ccc(OC)c(OC)c3)c(=O)c2=O)cc1,i
CCOC(=O)c1c(C)[nH]c(C(=O)OCc2ccc(C(=O)OC)cc2)c1C,i
Cc1c(C(=O)N2CCC(c3nc4ccccc4o3)CC2)oc2ccc(Cl)cc12,i
COCCNC(=O)Cn1ccn2nc(-c3ccc(F)cc3)c(CO)c2c1=O,i
Cc1nc(CSCC(=O)NCc2cccs2)cs1,i
Cc1ccsc1-c1[nH]nc2ncc(-c3ccccc3)nc12,i
CCOc1ccccc1CN(C)C1CCc2nn(CC3CC3)c(=O)n2CC1 (stereo not given),i
O=C(c1cccc(C(F)(F)F)c1)N1CCCCCCC1,i
N#Cc1ccc(CNC(=O)[C@@H]2Cc3nc[nH]c3CN2Cc2ccccc2)cc1,i
O=C(NCc1ccc(Cl)cc1)c1cnc2sc(N3CCCCCC3)nn2c1=O,i
Cc1noc(-c2ccn3c(CNC(=O)c4ccco4)nnc3c2)n1,28.2µM*
CN(Cc1cncs1)C1CCc2ccccc21 (stereo not given),i
COc1ccc(C2/C(=C(\O)c3ccc(F)cc3)C(=O)C(=O)N2c2cc(C)on2)cc1OC (stereo not given),i
CC(=O)c1c(C)oc2c(Cl)cc(NS(=O)(=O)c3ccc4ccccc4c3)cc12,i
Cc1ccsc1C(=O)N(C)C1CCN(CCc2ccccn2)CC1,i
COCCN1C(=O)c2ccccc2C(C(=O)NCCc2ccccc2)C12CCCCC2 (stereo not given),i
CC1=C/C(=N/NC(=S)Nc2ccc(Cl)cc2)CC(C)(C)C1,i
Cc1cccc(CNC(=O)c2cc3n(n2)CC(c2ccc(Cl)cc2)OC3)c1 (stereo not given),i
Cc1cccc(C)c1NC(=O)CO/N=C/c1ccccc1O,i
SMILES,KDM5B inh
COc1ccc2c(-c3ccccc3)cc(SCC(=O)N3CCOCC3)nc2c1,i
Cc1cc(-c2cc3c(cn2)CN(Cc2c[nH]c4ccccc24)CCN3)ccn1,i
COc1ccccc1CC(=O)NC1CCCC1,i
O=C1N(Cc2ccc(F)cc2)CCCC12CCN(CC1CCCC1)C2 (stereo not given),i
COCC1CN(C)CC12CCN(S(=O)(=O)c1cc(F)cc(F)c1)CC2 (stereo not given),i
O=C(c1nccc2ccccc12)N1CCC(N2C(=O)C(O)C23CCCCC3)CC1 (stereo not given),i
COc1cc(/C=N/O)ccc1OCC(=O)NN,i
O=C(c1ccoc1)N1CCN(Cc2ccc(=O)n(CC3CC3)c2)CC1,i
CCn1cc(CN2CCN(C(=O)CCc3ccccc3)CC2)ccc1=O,7.08µM*
Cc1ccc(C(=O)N2CCN(c3nc4ccccc4o3)CC2)cc1,i
CCNc1ccc(C)cc1C,i
Cc1cc(C(=O)N[C@H]2[C@H](O)[C@H](O)C[C@@H]2c2cccnc2)nn1C,i
COc1ccc(OC)c(/C=C(/C#N)C(=O)C(C)(C)C)c1,i
CCn1nccc1C(=O)NCC1Cn2cccc2C(=O)N1C (stereo not given),i
CCN(CC)c1cc(CCC(=O)N(C)Cc2ccccc2)ccn1,22.4µM*
CC(=O)N1CCC(c2nnc3n2CCNC3)CC1,112µM*
O=C(CCc1nc(-c2ccc(F)cc2)no1)Nc1cccc(S(=O)(=O)NC2=NCCC2)c1,i
CNC(=O)[C@@H]1CN(C(=O)Cn2cc(C)cn2)C[C@H]1COC,i
O=S(=O)(c1cccnc1)N1CCc2onc(-c3cccc4ccccc34)c2C1,31.6µM*
O=C(NCc1ccccc1F)c1cc(Br)cn2ccnc12,22.4µM*
COc1ccc(CN2Cc3[nH]cnc3C[C@H]2C(=O)NCc2ccccc2)c2ccccc12,39.8µM*
CCCCC(=O)NCC1CC2c3ccccc3C1c1ccccc12 (stereo not given),i
Cc1ccccc1OCc1nc(C2CCOC2)no1 (stereo not given),i
Cc1cc(C(=O)NCC2CC2)c2c(C3CCCNC3)noc2n1 (stereo not given),i
CCc1cn[nH]c1C1CCCN(C(=O)c2cnn(-c3ccccc3OC)c2)C1 (stereo not given),i
SMILES,KDM5B inh
c1ccc(-c2noc(-c3nc(-c4ccc5c(c4)OCO5)no3)n2)cc1,i
N#Cc1ccc(NC2CC(c3cc(N4CCC(O)C4)ncn3)C2)nc1 (stereo not given),31.6µM*
CCc1noc(-c2cccn3c(CNC(=O)c4ccc(F)c(F)c4)nnc23)n1,3.98µM*
CC(=O)Nc1cccc(-c2ccc3ncn(Cc4ccccn4)c(=O)c3n2)c1,i
O=C1CC2(CCN(CC3CCNC3)C2)Nc2ccccc2N1 (stereo not given),112µM*
O=C(c1nc(-c2ccc(Cl)nc2)c2ccccn12)N1CCOCC1,14.1µM*
CCOc1ccc(C(=O)N2CCCC3(C2)Nc2cccnc2NC3=NC2CCCC2)cc1 (stereo not given),31.6µM*
CC(C)(C)c1ccc2cc(C(=O)N3CCCC3)[nH]c2c1,i
COCc1ccc2c(c1)c(OC(C)(C)C(=O)NC1CC1)nn2Cc1ccccc1,35.5µM*
CCNC(=S)NNC(=O)/C=C/c1ccccc1,i
Cc1c(C(=O)NCc2ccc(F)cc2)sc2nc(-c3ccccc3)cn12,i
Cc1ccc(-n2ncnc2-c2cc3c(n(-c4ccccc4)c2=O)CC(C)(C)CC3=O)c(C)c1,i
CC(C)(C)c1ccc(OCC(O)CNS(=O)(=O)c2ccc(Br)cc2)cc1 (stereo not given),i
CCc1[nH]c2c(CNC(=O)C3(C)CCCCO3)cc(F)cc2c1C (stereo not given),20µM*
CN(C)c1ccc2ncc(Nc3ccccc3)n2n1,i
Cc1ccc2nc(/C(C#N)=C/c3cc(Br)c(O)c(Br)c3)[nH]c2c1,i
Cc1ccc(CNC(=O)CCc2ccccc2)cn1,i
CNc1ccc(C(=O)N2CCC(CCn3cccn3)CC2)cn1,22.4µM*
C#CCNC(=O)c1nc2sccn2c1Br,i
OC1CCN(c2cc(C(F)(F)F)nc3ccccc23)CC1,i
Cc1cccc(C(=O)NCCC(=O)NC2CCCC2)c1,i
Cc1ccccc1CN1C(=O)c2ccccc2Sc2ccc(C(=O)NCc3cccs3)cc21,i
CCc1cccc2c(C3=CCN(C(=O)CC(C)C)CC3)c[nH]c12,i
O=C(Cn1cccc1-c1nc(-c2ccccc2)no1)N1CCc2ccccc21,i
Cc1c(CNC(=O)c2ccc3nc(-c4ccc(F)cc4)cn3c2)cnn1C,28.2µM*
NC(=O)COc1cccc(NC(=O)CCc2ncc(-c3ccccc3)o2)c1,i
COC[C@@H]1CN(C(=O)c2ccc(C#N)cc2)C[C@H]1c1nc(C)no1,i

# Compound activity (PubChem BioAssay)
